Laboratory results: PubChem BioAssay (NCI)
About 79,000 compounds went through this panel and 15% of them were active in at least one assay; those are over-represented in the sample as a whole. The source made the active and inactive calls. No stated cut-off is given here; in the data, active means growth inhibition above about 70%; inactive means the rest.

Legend:
[1] = NCI Yeast Anticancer Drug Screen. Data for the rad52 strain (AID 147);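 further: 0% = growth of vehicle-treated control cultures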; details: S. cerevisiae rad52 mutant growth inhibition, active compounds read high
In short: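 Inhibition of yeast growth, referenced to vehicle controls, was the measured output for a strain with defective DNA damage repair.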

[2] = NCI Yeast Anticancer Drug Screen. Data for the wt1 strain (AID 149);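 further: 0% = growth of vehicle-treated wt1 cultures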; details: S. cerevisiae wt1 strain (SPY 50644) growth inhibition, active compounds read high
In short: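 Yeast wt1 strain exposed to compounds; growth inhibition measured relative to vehicle-treated controls.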

[3] = NCI Yeast Anticancer Drug Screen. Data for the rad50EPP+ strain (AID 151);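 further: 0% = growth of vehicle-treated control cultures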; details: S. cerevisiae rad50 mutant strain, active compounds read high
In short: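 Genetically defined yeast (rad50EPP+, DNA damage repair alteration) is grown with compound, and inhibition of growth is expressed relative to vehicle-treated controls.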

[4] = NCI Yeast Anticancer Drug Screen. Data for the mgt1 strain (AID 153); details: S. cerevisiae mgt1 mutant growth inhibition, active compounds read high
In short: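 In the mgt1 strain, test compounds were added and growth inhibition was determined relative to vehicle-treated controls.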

[5] = NCI Yeast Anticancer Drug Screen. Data for the rad50 strain (AID 155);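 further: 0% = growth of vehicle-only cultures of the same strain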; details: S. cerevisiae rad50 strain growth inhibition, active compounds read high
In short: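 Yeast carrying a defined DNA repair defect were exposed to test compounds, and growth was compared with vehicle-treated controls to give percent inhibition.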

[6] = NCI Yeast Anticancer Drug Screen. Data for the mec2-1 strain (AID 157); details: S. cerevisiae mec2-1 strain, active compounds read high
In short: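 Each compound was tested on mec2-1 yeast, a strain altered in DNA damage repair or cell cycle control. Growth inhibition is reported relative to vehicle.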

[7] = NCI Yeast Anticancer Drug Screen. Data for the rad14 strain (AID 159);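 further: 0% = growth of vehicle-treated control cultures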; details: S. cerevisiae rad14 strain growth inhibition, active compounds read high
In short: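 Yeast cells carrying a defined DNA-repair defect were exposed to compounds, and growth inhibition was calculated relative to vehicle-treated control cultures.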

[8] = NCI Yeast Anticancer Drug Screen. Data for the sgs1 mgt1 strain (AID 161);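 further: 0% = growth of cultures given vehicle only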; details: S. cerevisiae sgs1 mgt1 strain, active compounds read high
In short: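 Mutant yeast exposed to compound; growth scored against vehicle-only wells.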

[9] = NCI Yeast Anticancer Drug Screen. Data for the CLN2oe strain (AID 163);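 further: 0% = growth of vehicle-only control cultures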; details: S. cerevisiae CLN2oe strain, active compounds read high
In short: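 First, the altered yeast strain was treated with each compound; second, its growth was measured; finally, inhibition was derived by comparison with vehicle controls.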

[10] = NCI Yeast Anticancer Drug Screen. Data for the cln2 rad14 strain (AID 165);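 further: 0% = growth equal to vehicle treated cultures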; details: S. cerevisiae cln2 rad14 strain, active compounds read high
In short: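 Test compounds were added to cln2 rad14 yeast cultures; inhibition of growth was then determined by comparison with vehicle treatment.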

[11] = NCI Yeast Anticancer Drug Screen. Data for the bub3 strain (AID 167); details: S. cerevisiae bub3 mutant strain, active compounds read high
In short: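 Compounds were applied to a genetically altered yeast strain carrying a cell-cycle control defect. Growth inhibition was scored against vehicle-treated controls.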

[12] = NCI Yeast Anticancer Drug Screen. Data for the wt2 strain (AID 169);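 further: 0% = growth of vehicle-treated yeast cultures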; details: S. cerevisiae wt2 strain growth inhibition, active compounds read high
In short: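 The panel's yeast strains carry defined changes in DNA repair or cell cycle genes. Each strain is grown with compound, and growth loss is scored relative to vehicle.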

[13] = NCI Yeast Anticancer Drug Screen. Data for the mlh1 strain (AID 171);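 further: 0% = growth of vehicle-treated control cultures of the same strain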; details: S. cerevisiae mlh1 strain growth inhibition, active compounds read high
In short: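 Inhibition values reflect reduced yeast growth in the presence of compound, referenced to vehicle controls, using a strain chosen for its alteration in DNA repair or cell cycle control.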

[14] = NCI Yeast Anticancer Drug Screen. Data for the sgs1 strain (AID 173);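 further: 0% = growth of vehicle-only control cultures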; details: S. cerevisiae sgs1 mutant, active compounds read high
In short: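 Vehicle-treated cultures served as reference for growth inhibition of a yeast strain altered in DNA damage repair or cell cycle control after compound exposure.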

[15] = NCI Yeast Anticancer Drug Screen. Data for the mlh1 rad18 strain (AID 175); details: S. cerevisiae mlh1 rad18 strain growth inhibition, active compounds read high
In short: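 Inhibition values reflect reduced growth of mutant yeast versus vehicle-treated controls following compound exposure; the mutations affect DNA damage repair.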

[16] = NCI Yeast Anticancer Drug Screen. Data for the rad18 strain (AID 177); details: S. cerevisiae rad18 mutant growth inhibition, active compounds read high
In short: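 Steps: expose repair-mutant yeast to compound; measure growth; express as inhibition relative to vehicle control.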

[17] = at 5.0 µM (retest, dose inferred, filed as 0.5)
[18] = at 50.0 µM (retest, dose inferred, filed as 5.0)

Measured: growth inhibition

CCc1nc2ccc(NCCN(C)C)c3c(=O)c4ccccc4n1c23
inactive: [1]; at 1.2 µM 12% | [1]; at 3.7 µM 39% | [1]; at 11.0 µM 60% | [2]; at 1.2 µM 25% | [2]; at 3.7 µM 29% | [2]; at 11.0 µM 31% | [2]; at 33.0 µM 22% | [2]; at 100.0 µM 22% | [3]; at 1.2 µM 14% | [3]; at 3.7 µM 26% | [3]; at 11.0 µM 39% | [3]; at 33.0 µM 57% | [4]; at 1.2 µM 37% | [4]; at 3.7 µM 38% | [4]; at 11.0 µM 29% | [4]; at 33.0 µM 23% | [4]; at 100.0 µM 40% | [5]; at 1.2 µM 46% | [5]; at 3.7 µM 49% | [5]; [17] 38% | [5]; at 50.0 µM 29.1% | [6]; at 1.2 µM 25% | [6]; at 3.7 µM 26% | [6]; [17] 4% | [6]; at 11.0 µM 11% | [6]; at 33.0 µM 24% | [6]; [18] 40% | [6]; at 50.0 µM 20.1% | [6]; at 100.0 µM 16% | [7]; at 1.2 µM 31% | [7]; at 3.7 µM 33% | [7]; at 11.0 µM 35% | [7]; at 33.0 µM 37% | [7]; at 100.0 µM 58% | [8]; [17] 3% | [8]; [18] 28% | [8]; at 50.0 µM 19.6% | [9]; at 1.2 µM 18% | [9]; at 3.7 µM 13% | [9]; at 11.0 µM 17% | [9]; at 33.0 µM 33% | [9]; at 100.0 µM 46% | [10]; [17] 14% | [10]; [18] 26% | [10]; at 50.0 µM 21.8% | [11]; at 1.2 µM 9% | [11]; at 3.7 µM 11% | [11]; [17] 4% | [11]; at 11.0 µM 5% | [11]; at 33.0 µM 3% | [11]; [18] 32% | [11]; at 50.0 µM -4.2% | [11]; at 100.0 µM 26% | [12]; at 1.2 µM -39% | [12]; at 3.7 µM -34% | [12]; at 11.0 µM -29% | [12]; at 33.0 µM -31% | [12]; at 100.0 µM 5% | [13]; at 1.2 µM 37% | [13]; at 3.7 µM 38% | [13]; at 11.0 µM 29% | [13]; at 33.0 µM 23% | [13]; at 100.0 µM 40% | [14]; at 1.2 µM 18% | [14]; at 3.7 µM 15% | [14]; at 11.0 µM 28% | [14]; at 33.0 µM 22% | [14]; at 100.0 µM 54% | [15]; [17] 14% | [15]; [18] 53% | [16]; at 1.2 µM 30% | [16]; at 3.7 µM 42% | [16]; at 11.0 µM 44% | [16]; at 33.0 µM 63%
active: [1]; at 33.0 µM 81% | [1]; at 100.0 µM 85% | [3]; at 100.0 µM 71% | [5]; at 11.0 µM 74% | [5]; at 33.0 µM 89% | [5]; [18] 86% | [5]; at 100.0 µM 91% | [15]; at 50.0 µM 83.8% | [16]; at 100.0 µM 80%
